Screens (PubChem)
Rows were chosen to be rich in hits. Some 12% of all compounds tested hit in one or more screens of this group.
L3MBTL1 block = qHTS Assay for the Inhibitors of L3MBTL1 | Lethal(3)malignant brain tumor-like protein 1 (Homo sapiens), Q9Y468 | AlphaScreen L3MBTL1–H3K9me1 peptide binding | Potency, µM (top dose mostly 57.1 µM), without a hit: at the top dose activity, negative = inhibition, actives largely listed as inhibitors | 230,000 compounds, 0.66% hits | AID 485360, 2010; further: on the % scale 0 is the no-effect control and ±100 the full control effect; nearly all actives have a fitted effect of over 60% in size
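AlphaScreen assay: L3MBTL1 (50 nM final) was preincubated 30 min at room temperature with biotinylated H3(1-15)K9me1 peptide (75 nM final), then 30 min with library compounds; streptavidin donor and nickel chelate acceptor beads (10 ug/mL final) added, 30 min dark.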
Sfp PPTase inh = qHTS Assay for Inhibitors of Bacillus subtilis Sfp phosphopantetheinyl transferase (PPTase) | AID 1490, 2009 | Potency, µM, for inactives: largest response in the series, negative = inhibition, usual class: inhibitors | 310,000 compounds, 3.5% hits | Biochemical Sfp PPTase activity, qHTS;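 further: the enzyme is Sfp with the accession as filed and its product quenches rhodamine fluorescence; 0% = enzyme reaction without inhibitor and -100% = no enzyme wells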
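Sfp 15 nM + cpd, 15 min RT; start w/ rhodamine-CoA 5 uM, BHQ-2-YbbR 12.5 uM (final); 50 mM Hepes pH 7.6, 10 mM MgCl2, 0.01% NP-40, 0.01% BSA; read 525/598 nm at 0 and 30 min.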
G9a block = qHTS Assay for Inhibitors of Histone Lysine Methyltransferase G9a; Histone-lysine N-methyltransferase EHMT2 (Homo sapiens), Q96KQ7; G9a H3K9 monomethylation, AlphaScreen, 2 h; Potency, µM (doses to about 102 µM), for the others: top-dose activity, negative = inhibition, usual class: inhibitors; 350,000 compounds, 8.8% hits; further: on the % scale 0 is the no-effect control and ±100 the full control effect; nearly all actives have a fitted effect of over 75% in size
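Quantitative HTS format: methyltransferase activity on a biotin-tagged H3K9 peptide is measured by AlphaScreen, using a rabbit anti-monomethyl-H3K9 antibody with streptavidin donor and anti-IgG acceptor beads. Final levels are 20 nM enzyme, 500 nM peptide, 20 uM SAM; 2 h RT.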
HP1b binding inh = HTS for Inhibitors of HP1-beta Chromodomain Interactions with Methylated Histone Tails. Chromobox protein homolog 1 (Homo sapiens), P83916. AlphaScreen HP1-beta / biotin-H3K9me3 peptide binding. Potency, µM (doses to about 114 µM), for the others: top-dose activity change, negative = inhibition, most hits filed as inhibitors. 390,000 compounds, 0.56% hits. AID 540317, 2011; further: nearly all actives have a fitted effect of over 70% in size
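HP1-beta protein (50 nM final) preincubated 30 min at room temperature with biotinylated H3(1-18)K9me3 peptide (50 nM) in PBS pH 7.4, 0.01% Tween-20, then compound added for 30 min. AlphaScreen streptavidin donor/nickel chelate acceptor beads (10 ug/mL final), 30 min dark, luminescence read.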
JMJD2A Tudor = qHTS Assay for Inhibitors of JMJD2A-Tudor Domain; AID 504339, 2011; AlphaScreen JMJD2A-Tudor / H3K4me3 peptide binding; Potency, µM (titrated, usually from 114 µM), for inactives: at the highest dose activity change, negative = inhibition, most hits filed as inhibitors; 390,000 compounds, 4.4% hits; Lysine-specific demethylase 4A (Homo sapiens), O75164; further: on the % scale 0 is the no-effect control and ±100 the full control effect; nearly all actives have a fitted effect of over 50% in size
BAZ2B block = qHTS Assay for Inhibitors of BAZ2B. Bromodomain adjacent to zinc finger domain protein 2B (Homo sapiens), Q9UIF8. AlphaScreen BAZ2B-H3K14Ac peptide displacement. Potency, µM (series often up to 114 µM), for the others: at the highest dose activity change, negative = inhibition, hits mostly inhibitors. 360,000 compounds, 4.4% hits. AID 504333, 2011; further: on the % scale 0 is the no-effect control and ±100 the full control effect; nearly all actives have a fitted effect of over 60% in size
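BAZ2B 50 nM plus b-H3(5-23)K14Ac 50 nM, PBS pH 7.4/0.01% Tween-20, 30 min RT; compound added (max 110 uM), 30 min RT; streptavidin donor/Ni-chelate acceptor beads 10 ug/mL final, 20 min dark; AlphaScreen read.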
Numbers without * were called inactive; u = inconclusive; x = no result given; [ ] = dose if it differs, or a comment. The call rests on the fitted dose curve; in most records, active means well fitted curve in the direction sought with a large enough effect; inconclusive means small, poorly fitted or top-dose-only effect, or another doubt; inactive means no such curve, though single readings can be large; an effect the other way counts as inactive or inconclusive. Potency means the concentration at half of the fitted maximal effect.

SMILES	L3MBTL1 block	Sfp PPTase inh	G9a block	HP1b binding inh	JMJD2A Tudor	BAZ2B block
O=C1/C(=C/c2ccncc2)SC(=S)N1Cc1ccccc1	-26%	u	x	45µM*	25µM*	11µM*
CCOc1cccc(C2C(C(=O)c3ccc(C)o3)=C(O)C(=O)N2c2nnc(C)s2)c1 (stereo not drawn)	x	x	x	u	1.1µM*	x
COc1cc(OC)cc(C(=O)N[C@H](C(=O)OCC(=O)Nc2cccnc2Cl)C(C)C)c1	4%	x	-5%[59 µM]	12%	-18%	10%
CC(C)S(=O)(=O)c1cnc(-c2ccccn2)nc1N	-15%	14%	-5%	17%	50µM*	56µM*
COCCN=C1NN=C(c2ccc(C)c([N+](=O)[O-])c2)CS1	-6%	-26%	10µM*	12%	u	-29%
Cc1c(C(c2ccccc2)c2c(C)n(C)n(-c3ccccc3)c2=O)c(=O)n(-c2ccccc2)n1C	-4%	15%	17%	28%	-7%	-8%
CCC(C)Nc1c([N+](=O)[O-])cc(C)cc1[N+](=O)[O-] (stereo not drawn)	u	-2%	40µM*	u	20µM*	32µM*
COc1ccc(C(=O)NC(=S)N2CCC(C)CC2)cc1Br	x	10%	8%	51%	u	u
COCCCNc1nc2c(c(=O)[nH]c(=O)n2C)n1CC(O)COc1ccc(Cl)cc1 (stereo not drawn)	x	x	-8%[59 µM]	19%	-11%	0%
Cc1ccc(-c2nn(-c3ccccc3)cc2C(N)=O)o1	-9%	u	-50%[12.7 µM]	-13%	u	-35%
Cc1ccc(C(=O)CSc2nc3ccccc3c(=O)[nH]2)cc1	x	-2%	45µM*	28%	6%	10%
CCOC(=O)CC1Sc2ccccc2NC1=O (stereo not drawn)	17%	u	10µM*	36%	0%	-5%
c1cc2c3c(cccc3c1)NC1(CCC3(CC1)Nc1cccc4cccc(c14)N3)N2	u	u	25%[0.501 µM]	u	50µM*	28µM*
O=C1C2=C(C(=O)c3ccccc31)C1O[C@](c3ccsc3)(Cc3ccccc31)O2	x	-3%	-38%[2.33 µM]	x	x	10µM*
O=C(NNC(=S)NC(=O)c1ccccc1[N+](=O)[O-])c1ccccc1O	u	23%	-38%	29%	89µM*	u
O=C1[C@H]2[C@@H](C(=O)N1c1cc(Cl)cc(Cl)c1)[C@]1(C(=O)Nc3ccccc31)N1CCC[C@@H]21	2%	16%	u	18%	-35%	u
Cc1c(C(c2ccc(N(C)C)cc2)c2c(C)n(C)n(-c3ccccc3)c2=O)c(=O)n(-c2ccccc2)n1C	x	-14%	50µM*	u	-27%	u
COc1ccccc1N1CCN(C2CCCN(S(=O)(=O)c3ccc(C)cc3)C2)CC1 (stereo not drawn)	x	3%	56µM*	6%	-31%	-32%
Cc1ccc(CNC(=O)C(CC(C)C)NS(=O)(=O)c2ccc3c(c2)oc(=O)n3C)cc1 (stereo not drawn)	x	x	-25%[59 µM]	19%	-6%	-18%
O=C(CSc1nc2ccccc2n1CCc1ccccc1)NC1CCS(=O)(=O)C1 (stereo not drawn)	x	u	2µM*	42%	-7%	-5%
Cc1cccn2c(=O)cc(CSc3nnc(NC(=O)C(C)C)s3)nc12	x	x	33%[59 µM]	16%[57 µM]	-8%	4%
Cc1ccccc1S(=O)(=O)Cc1ccc(C(=O)NCc2ccco2)o1	x	14%	7%	-8%	16µM*	-11%
CN1/C(=C/C=C(C#N)C#N)C=Cc2ccccc21	-3%	4%	-11%	31%	-10%	-12%
O=C(OCC(=O)N1CCN(C(=O)c2ccco2)CC1)c1ccccc1NCCO	-20%	x	4%[0.501 µM]	-2%	32µM*	u
CC(C)C[C@H](NC(=O)[C@H](CC(C)C)NC(=O)[C@@H](Cc1c[nH]c2ccccc12)NC(=O)[C@H](Cc1ccccc1)NC(=O)[C@@H](Cc1c[nH]c2ccccc12)NC(=O)[C@H](CCC(N)=O)NC(=O)[C@H](CCC(N)=O)NC(=O)[C@@H]1CCCN1C(=O)[C@H](CCCCN)NC(=O)[C@@H]1CCCN1C(=O)[C@@H](CCCNC(=N)N)NC(=O)[C@@H]1CCCN1C(=O)CNC(=O)[C@H](CC(C)C)NC(=O)[C@H](CC(C)C)NC(=O)[C@H](Cc1ccc(O)cc1)NC(=O)CNC(=O)[C@H](C)NC(=O)[C@H](CO)NC(=O)[C@H](CC(N)=O)NC(=O)[C@H](CC(C)C)NC(=O)[C@@H](NC(=O)[C@H](Cc1c[nH]c2ccccc12)NC(=O)CN)[C@@H](C)O)C(N)=O	x	-27%	x	x	x	x
SMILES	L3MBTL1 block	Sfp PPTase inh	G9a block	HP1b binding inh	JMJD2A Tudor	BAZ2B block
Cn1nnc(NC(=S)NC(=O)Cc2ccccc2)n1	9%	-27%	2.8µM*	79µM*	22µM*	35µM*
CC1(C)OC(=O)C2(Cc3c(F)cccc3N3CCCC32)C(=O)O1 (stereo not drawn)	x	x	x	34%	-24%	x
CC(C)[C@@H]1NC(=O)c2cc([N+](=O)[O-])cc(I)c2NCCCC[C@@H](C(=O)NC(CC(=O)O)C(N)=O)NC(=O)[C@H](CO)NC1=O (stereo partly drawn)	u	21%	45µM*	x	x	50µM*
COc1cc(C2c3c(oc4cc(C)c(C)cc4c3=O)C(=O)N2CCCN2CCOCC2)ccc1O (stereo not drawn)	x	x	28µM*	-10%	-20%	-14%
CC1(C)Cc2ccccc2C(N/N=C/c2ccc(Cl)cc2)=N1	-2%	-14%	-6%[59 µM]	u	u	u
CCN(CC)c1ccc(S(=O)(=O)N2CCCCC2)cc1NC(=O)C1CSC2(C)CCC(=O)N12 (stereo not drawn)	2%	x	4%[59 µM]	16%	-25%	-15%
O=C(CS(=O)(=O)c1cccc2nsnc12)Nc1ccccc1Cl	x	x	-2%[59 µM]	10%[57 µM]	-17%	-4%
COc1ccc(CN2CC(C(=O)NCCCN3CCCC(C)C3)CC2=O)cc1 (stereo not drawn)	x	16%	9%	49%	-2%	-2%
Cc1ccc2c(CC(=O)N(Cc3ccc(Cl)cc3)Cc3ccco3)coc2c1	x	x	-16%[59 µM]	47%	11%	-5%
CC(NCC1(N2CCOCC2)CCCCC1)C(=O)N1CCc2ccccc21 (stereo not drawn)	x	-1%	u	u	2.8µM*	40µM*
O=C(CCCN1C(=O)/C(=C/c2cccs2)SC1=S)Nc1cccc(O)c1	x	11%	28µM*	u	40µM*	u
COC(=O)c1ccc(NC(=O)c2c(Br)cnn2C)cc1	x	35µM*	7.9µM*	-4%	-9%	-15%
CCc1nnc(SCC(=O)Nc2ccc(Cl)cc2F)c2cc3occc3n12	x	x	-26%[59 µM]	31%	-15%	-38%
CCNC(=S)N(CCc1c(C)[nH]c2ccccc12)Cc1cccnc1	x	-1%	u	u	u	u
CCc1ccc(S(=O)(=O)c2cn(Cc3ccccc3F)c3cc(OC)c(OC)cc3c2=O)cc1	x	x	-42%[59 µM]	41%	-11%	-6%
COc1cc2nc(NC(=O)c3ccc(F)cc3Cl)sc(=O)c2cc1OC	x	-19%	35µM*	-1%	-7%	-31%
COc1cc(C2CC(=O)Oc3c(C(CCN4CCOCC4)c4ccc(N(C)C)cc4)c(OC)cc(OC)c32)cc(OC)c1OC (stereo not drawn)	x	1%	u	u	40µM*	45µM*
CCOc1ccc(NC(=O)CC2C(=O)N(c3ccc(C)cc3)C(=O)N2Cc2ccc(OC)cc2)cc1 (stereo not drawn)	x	x	-34%[59 µM]	12%	u	u
CC1=C(C(=O)Nc2ccc(Cl)cc2)C(c2ccccc2)n2ncc(C(=O)Nc3ccccc3)c2N1 (stereo not drawn)	x	x	2%[59 µM]	35%	-14%	-1%
